# Screening data: PubChem, National Center for Advancing Translational Sciences (NCATS)
# Only some compounds are listed: those with a hit (about 10% of all), similar ones and a draw of the others.
# Sfp PPTase inh: qHTS Assay for Inhibitors of Bacillus subtilis Sfp phosphopantetheinyl transferase (PPTase); 4'-phosphopantetheinyl transferase ffp (Bacillus subtilis), Q9F4F7; Biochemical Sfp PPTase activity, qHTS; Potency, µM, for inactives: largest response in the series, negative = inhibition, hits mostly inhibitors; hit rate 3.5% among 310,000;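 note: the enzyme is Sfp with the accession as filed and its product quenches rhodamine fluorescence; potency is the fitted concentration of half-maximal effect; 0% = enzyme reaction without inhibitor and -100% = no enzyme wells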
#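 Fluorescence-quenching assay: 15 nM Sfp-PPTase preincubated 15 min at room temperature with compound, then 5 uM rhodamine-CoA and 12.5 uM BHQ-2-labelled YbbR peptide added. Fluorescence (ex 525/em 598 nm) read at start and after 30 min; difference gives rate.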
# VDR inh: Inhibitors of the vitamin D receptor (VDR): qHTS | Vitamin D3 receptor (Homo sapiens), P11473 | VDR-SRC2-3 peptide fluorescence polarization, 2 h | Potency, µM, for the others: max response, negative = inhibition, hits mostly inhibitors | hit rate 0.93% among 400,000 | AID 504847, 2011; note: potency is the fitted concentration of half-maximal effect
# Target sequence (P11473 whole entry, looked up): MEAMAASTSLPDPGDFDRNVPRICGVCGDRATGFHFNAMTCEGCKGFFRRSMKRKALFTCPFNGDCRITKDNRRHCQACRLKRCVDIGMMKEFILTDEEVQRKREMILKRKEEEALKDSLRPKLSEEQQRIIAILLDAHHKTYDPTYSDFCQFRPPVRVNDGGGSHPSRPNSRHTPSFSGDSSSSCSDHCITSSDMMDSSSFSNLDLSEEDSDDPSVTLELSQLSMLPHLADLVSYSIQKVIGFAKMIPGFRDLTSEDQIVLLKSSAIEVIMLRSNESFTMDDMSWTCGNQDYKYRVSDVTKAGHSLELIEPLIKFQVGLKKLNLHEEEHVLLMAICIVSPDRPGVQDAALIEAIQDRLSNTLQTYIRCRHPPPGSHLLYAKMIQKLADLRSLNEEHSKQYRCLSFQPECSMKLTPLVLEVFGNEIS
#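 After 23 nl compound addition and a short centrifugation, plates sat for 2 hours at ambient temperature; polarization of fluorescence then indicated loss of VDR binding to peptide SRC2-3.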
# CCT chaperon mod: High-Throughput Screening for Modulators of Cytosolic Chaperonin Activity; purified chaperonin ATPase assay, HTRF ADP detection, 30 min; activity change, % (test concentration not listed), hits read low; hit rate 0.3% among 360,000; in the data active = activity change below about -30%
#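 We incubate TRiC, 40 or 20 nM final, with library compounds at 76 uM and 10 uM ATP for 30 min at 37 °C. ADP formed is detected with Transcreener HTRF reagents after 30 min at room temperature.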
# G9a inh: qHTS Assay for Inhibitors of Histone Lysine Methyltransferase G9a | Histone-lysine N-methyltransferase EHMT2 (Homo sapiens), Q96KQ7 | G9a H3K9 monomethylation, AlphaScreen, 2 h | Potency, µM (top dose mostly 102 µM), inactives show top-dose activity, negative = inhibition, hits mostly inhibitors | hit rate 8.8% among 350,000; note: potency is the fitted concentration of half-maximal effect; nearly all actives have a fitted effect of over 75% in size
# Target sequence (Q96KQ7 913-1193 limits assumed): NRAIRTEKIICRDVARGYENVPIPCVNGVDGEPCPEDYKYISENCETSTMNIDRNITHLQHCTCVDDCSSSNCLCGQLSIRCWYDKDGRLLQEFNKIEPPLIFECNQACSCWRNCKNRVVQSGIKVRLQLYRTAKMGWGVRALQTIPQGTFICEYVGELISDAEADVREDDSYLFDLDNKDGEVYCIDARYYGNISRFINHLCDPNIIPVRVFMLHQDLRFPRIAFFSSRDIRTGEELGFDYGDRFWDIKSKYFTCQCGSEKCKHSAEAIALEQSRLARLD
#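 G9a (20 nM) preincubated 15 min RT with compounds, then 500 nM biotinylated H3K9 peptide and 20 uM SAM added; 2 h RT reaction. Monomethyl-H3K9 product detected by AlphaScreen with anti-H3K9me1 antibody, streptavidin donor and anti-rabbit IgG acceptor beads.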
# Mm-Cpn inhibitor: Inhibitors of TCP-1 ring complex (TRiC) of Methanococcus maripaludis (MmCpn): qHTS; Chaperonin Mm-Cpn (Methanococcus maripaludis); purified Mm-Cpn ATPase, ADP Transcreener TR-FRET; Potency, µM (titrated, usually from 76.9 µM), for the others: top-dose activity, negative = inhibition, actives largely listed as inhibitors; hit rate 0.031% among 330,000; AID 504842, 2011; note: potency is the fitted concentration of half-maximal effect; nearly all actives have a fitted effect of over 80% in size
#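 ATPase turnover read by TR-FRET ADP competition (Eu cryptate antibody/ADP-d2, 665/590 nm): 10uM ATP final, 25nM Mm-CPN final, 30 min 37degC after 10-min compound preincubation, pH 7.4 Tris/KCl/MgCl2/DTT buffer.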
# PLK1 PBD block: qHTS for Inhibitors of PLK1-PDB (polo-like kinase 1 - polo-box domain): Primary Screen. Serine/threonine-protein kinase PLK1 (Homo sapiens), P53350. Plk1 PBD binding of FITC phosphopeptide, fluorescence polarization. Potency, µM, without a hit: max response, negative = inhibition, usual class: inhibitors. hit rate 2.8% among 360,000. AID 720504, 2013; note: potency is the fitted concentration of half-maximal effect; series mostly up to about 57 µM; nearly all actives have a fitted effect of over 65% in size
# * = called active by the depositor; ? = inconclusive; nt = not tested or not shown; [ ] = another dose, or the depositor's remark. Unless noted, calls come from the whole dose curve; as a rule, active = well fitted curve in the direction sought with a large enough effect; inconclusive = small, poorly fitted or top-dose-only effect, or another doubt; inactive = no such curve, though single readings can be large; an effect the other way counts as inactive or inconclusive. Unless noted, % is set by controls: 0 for no effect and ±100 for the full control effect.
SMILES,Sfp PPTase inh,VDR inh,CCT chaperon mod,G9a inh,Mm-Cpn inhibitor,PLK1 PBD block
CCOC(=O)/C=C/C(=O)OCC(=O)Nc1ccc(OC)c(Cl)c1,-8%,79µM*,2,9%[59 µM],2%,?
O=c1cc(CO)oc(CN2CCN(c3ccccc3)CC2)c1O,-5%,-13%,-1,22µM*,1%,-10%
Cc1ccc(CNC(=O)Cc2c(C)c3cc4c(C)coc4cc3oc2=O)cc1,nt,-9%,nt,8%[59 µM],nt,nt
CCc1nc(SCC(=O)Nc2ccc(C(=O)O)cc2)n[nH]1,9%,4%,1,45µM*,0%,-8%
CCOc1ccc(C2C(=O)N(C3CCCCCC3)CC(=O)N2CCC2=CCCCC2)cc1OC (stereo not drawn),nt,9%,nt,5%[59 µM],nt,nt
O=C(Nc1nnc(-c2cccs2)o1)c1ccco1,-28%,2%,2,10µM*,0%,5%
CC(C)(C)Cc1nnc(NS(=O)(=O)c2ccccc2)s1,-3%,-13%,-3,79µM*,0%,27µM*
Cc1ccc(C(=O)COC(=O)CN2C(=O)C3C4CCC(C4)C3C2=O)cc1[N+](=O)[O-] (stereo not drawn),6%,-3%,-1,45µM*,-1%,0%
Cc1ccc(C(=O)NC(=S)NNC(=O)COc2ccc([N+](=O)[O-])cc2)cc1,71µM*,-17%,-1,3.5µM*,-1%,?
CCn1c(=O)cc(SCC(=O)NCc2ccc(F)cc2Cl)c2ccccc21,nt,3%,nt,-2%[59 µM],nt,nt
CCOC(=O)C1=C(C)N=c2s/c(=C\c3ccc(O)c([N+](=O)[O-])c3)c(=O)n2C1c1ccccc1OC (stereo not drawn),-12%,-2%,0,14µM*,1%,?
Cc1cccc(CC2SC(N)=NC2=O)c1 (stereo not drawn),-20%,-6%,1,50µM*,-1%,-27%
CCOC(=O)CNC(=O)CSc1nnc(-c2ccco2)n1N,-3%,15%,-3,-5%,0%,0%
Oc1ccccc1N1CCN(C(=S)NCCc2ccccc2)CC1,45µM*,-13%,-4,?,0%,-14%
O=C(c1cnn(-c2ccc(F)cc2)c1-n1cccc1)N1CCN(c2cccc(Cl)c2)CC1,nt,8%,nt,?,nt,nt
O=C(O)CCC[C@H](O)\C=C/C=C/C=C/[C@H](O)C/C=C\CCCCCO,18%,8%,nt,nt,nt,nt
O=C(NCCNC(=O)c1ccco1)c1ccc(F)cc1,23%,11%,1,-2%,3%,-10%
COc1ccc(NC(=O)CN2CCN(C3c4ccccc4-c4ccccc43)CC2)c(OC)c1,?,-11%,-4,45µM*,-15%,-11%
CCOc1ccc(C(=O)NC(=S)Nc2ccc(N3CCC(C)CC3)cc2)cc1[N+](=O)[O-],-10%,1%,1,10µM*,1%,-3%
CN(C(=O)c1cnc(N2CCOCC2)c2ccccc12)c1ccccc1F,nt,7%,nt,-5%[59 µM],nt,nt
O=C(NCc1cccc(F)c1)C1=Cc2cc(Br)ccc2OC1,nt,5%,nt,14%[59 µM],nt,nt
CC(C)COc1ccc(C(=O)CCN2CCCCC2)cc1,-22%,?,-1,16µM*,1%,21µM*
Oc1cc2ccccc2cc1-c1n[nH]c(=S)o1,-13%,?,0,4µM*,-3%,12µM*
C#CCCCO/N=C1/C[C@@H](O)[C@@H](O)[C@@H]2[C@@H]3C(=O)N(C4CCCCC4)C(=O)[C@H]3CC[C@@H]12,11%,nt,nt,nt,nt,nt
O=C(O)c1cccc(Nc2nc(-c3ccccc3)nc3ccccc23)c1,10%,-15%,-2,56µM*,0%,0%
SMILES,Sfp PPTase inh,VDR inh,CCT chaperon mod,G9a inh,Mm-Cpn inhibitor,PLK1 PBD block
COc1ccc(C2C=C(c3ccccc3)Nc3nc(CCCO)nn32)cc1 (stereo not drawn),5%,-2%,-1,?,-7%,-14%
COc1ccc(OC(=O)c2cn(-c3cccc(OC)c3)c(=O)c3ccccc23)cc1,nt,0%,nt,4%[59 µM],nt,nt
Cc1ccccc1CN1CCN(CC2CC3C=CC2C3)CC1 (stereo not drawn),79µM*,14%,-1,3.2µM*,-1%,-8%
Cc1cccc(NS(=O)(=O)c2ccc3[nH]c(=O)ccc3c2)c1C,nt,4%,nt,-27%[59 µM],nt,nt
Cc1cccc(-n2c(=O)c3c(c4cc(C)ccc4n3C)n(Cc3ccccc3F)c2=O)c1,nt,4%,nt,-3%[59 µM],nt,nt
Cc1cc(C)c(-c2nc3ccccc3s2)[nH]1,-3%,9%,1,50µM*,-9%,-6%
CC(=O)c1ccc(-n2c(CCC(=O)O)ccc2-c2ccc(C)cc2)cc1,4%,9%,0,22%[2.33 µM],-7%,?
CCOC(=O)C1CCN(C(C(=O)NC2CCCCC2)c2ccc(OC)cc2)CC1 (stereo not drawn),13%,-24%,1,-16%[12.7 µM],0%,27µM*
Cc1ccc(N/N=C(\C#N)C(=O)c2ccsc2)cc1,-3%,-7%,1,?,-2%,-16%
C=CCOC(=O)N[C@@H](c1ccccc1)[C@@H](C)[N+](=O)[O-],-10%,-7%,nt,nt,nt,nt
COc1ccc(S(=O)(=O)Nc2cc(Sc3ncn[nH]3)c(O)cc2C)cc1,nt,-5%,-2,nt,0%,-17%
CCOC(=O)C1CCN(c2cc3c(cc2NC(=O)c2cc(OC)ccc2Br)n(C)c(=O)n3C)CC1,-1%,-23%,1,40µM*,-2%,?
COc1ccc(OC)c(NC(=O)CCCOc2cc(=O)n(C)c3ccccc23)c1,nt,0%,nt,-2%[59 µM],nt,nt
Cc1ccc(N2NC3(CCN(C(N)=O)CC3)NC2=O)cc1,-12%,-15%,3,0.71µM*,2%,-4%
O=C(CSc1nccc(=O)[nH]1)N1CCN(c2ccccc2)CC1,-16%,?,-7,nt,1%,17µM*
N#Cc1cccc(-c2ccc3ncnc(NCCN4CCOCC4)c3c2)c1,36%,-6%,nt,-45%[0.501 µM],nt,nt
Nc1nc(-c2ccc(Oc3ccccc3)cc2)c(CC(=O)O)s1,-7%,?,0,32µM*,-5%,-26%
O=C(c1ccc(F)cc1)N1CCN(C2CC3CCC2C3)CC1 (stereo not drawn),5%,0%,-1,3%,-1%,-4%
CC(C)N(Cc1nc(COc2ccccc2)no1)Cc1nccn1C,5%,15%,2,7%,1%,-4%
CCN(CC)CCN(C(=O)c1ccc(S(=O)(=O)N(C)C2CCCCC2)cc1)c1nc2c(C)cccc2s1,-7%,-4%,-5,-15%,1%,-5%
COc1ccc2c(c1)c(/C=N/Nc1ccc(C(=O)O)cc1)c(C)n2C,-6%,14%,1,8.9µM*,-3%,-10%
O=c1c(S(=O)(=O)c2ccc(Cl)cc2)cn(Cc2ccc(F)cc2)c2ccc(F)cc12,nt,-3%,nt,-9%[59 µM],nt,nt
